Hits are enriched below; roughly 27% of the tested compounds scored in any of these assays.
CYP2C19 inhib – human CYP2C19 inhibition; inhibition, % at 5 µM; P33261; actives 21% (n = 96,000); CYP2C19 Supersomes, luciferin-H EGE luminescence, 30 min;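 active = CYP2C19 inhibition above a set limit at 5 µM in the primary screen, cut at about 50% in these data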;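 also: plate controls were negative control wells for no effect and 2.5 mM tranylcypromine positive control for full effect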
Target sequence (P33261 whole entry, looked up): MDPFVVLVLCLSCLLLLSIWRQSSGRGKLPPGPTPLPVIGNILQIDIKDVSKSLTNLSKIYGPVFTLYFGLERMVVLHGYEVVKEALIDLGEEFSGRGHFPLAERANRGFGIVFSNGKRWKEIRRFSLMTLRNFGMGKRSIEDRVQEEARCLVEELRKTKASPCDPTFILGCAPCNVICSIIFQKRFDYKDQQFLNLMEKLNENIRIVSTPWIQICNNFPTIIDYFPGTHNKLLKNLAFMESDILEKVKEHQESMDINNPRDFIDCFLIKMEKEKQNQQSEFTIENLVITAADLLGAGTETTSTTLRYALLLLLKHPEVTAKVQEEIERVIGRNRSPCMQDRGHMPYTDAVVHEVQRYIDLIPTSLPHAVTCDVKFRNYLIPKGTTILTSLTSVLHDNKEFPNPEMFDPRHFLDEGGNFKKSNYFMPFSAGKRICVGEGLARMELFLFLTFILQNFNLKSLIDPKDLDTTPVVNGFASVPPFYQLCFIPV
CYP2C9 inhib – inhibitors of human CYP2C9. P11712. CYP2C9 Supersomes, luciferin-H conversion, luminescence. inhibition, % at 5 µM. actives 20% (n = 96,000);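 active = blocking of liver enzyme CYP2C9 beyond about 50% at 5 µM, limit read from the data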
Cav32 inh – blocks human Cav3.2 T-type calcium channel. Cav3.2-expressing cells, Fluo-4 calcium fluorescence FDSS; stronger effect = lower value. B-score at 10 µM. actives 4% (n = 100,000);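 active = single-dose well whose peak fluorescence ratio is a statistical outlier from its plate by either plate-standardised score or position-corrected B-score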
CYP2C19 activ – increases human CYP2C19 enzyme activity | recombinant CYP2C19, luciferin-H EGE luminescence; stronger effect = higher value; 0 = fully inhibited enzyme, 1 = untreated enzyme | activation factor at 5 µM | 96,000 tested, under 10 active | AID 1025;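 active = activation factor of at least 2 at 5 µM in the primary screen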;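 also: 0 = wells with 2.5 mM tranylcypromine and 1 = vehicle-only wells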
CYP2C9 act – increases human cytochrome P450 2C9 activity; P11712; recombinant CYP2C9, luciferin-H conversion, luminescence; stronger effect = higher value; factor 1 = untreated enzyme, 0 = blocked; activation factor at 5 µM; actives 1.4% (n = 96,000); AID 1024;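 active = activation factor of 2 or more for CYP2C9 at a 5 µM dose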;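 also: 0 = sulfaphenazole-blocked wells and 1 = vehicle-only wells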
* hit, by the source's call; . = no result shown.

SMILES	CYP2C19 inhib	CYP2C9 inhib	Cav32 inh	CYP2C19 activ	CYP2C9 act
Cc1cc(C)nc(-n2c(C)nc3cc(Cl)ccc3c2=O)c1	41	90*	0.29	0.6	0.1
CCOC(=O)C(=O)NC1CCSC1=O (centres undefined)	7	17	0.014	0.9	0.8
O=P(O)(O)C#Cc1ccccc1	-3	20	.	1	0.8
O=P1(Nc2ccc(F)cc2)COc2ccccc2OC1	64*	-11	2	0.4	1.1
O=C(C1CCCO1)N1CCC2(CC1)OCCO2 (centres undefined)	1	1	0.64	1	1
Cc1ccccc1-n1c(-c2ccco2)nc2ccccc2c1=O	.	.	-0.42	.	.
O=c1[nH]c(=O)n(CCc2ccc(F)cc2)c(O)c1C=NCCCn1ccnc1	47	68*	0.3	0.5	0.3
CCC(=NCCCN(CC)CC)c1c(O)n(C2CCCCC2)c(=O)[nH]c1=O	56*	8	0.19	0.4	0.9
O=C1c2ccccc2C(=O)N1Cc1nc2ccccc2c(=O)n1-c1ccc(Br)cn1	-7	42	-1.3	1.1	0.6
CCCCSP1(=S)NCCCN1	21	10	-0.21	0.8	0.9
O=C(O)CP(=O)(O)c1ccc(Cl)cc1	-1	-6	0.12	1	1.1
COc1ccc(S(=O)(=O)NC(CC(=O)N2CCC3(CC2)OCCO3)c2ccco2)cc1 (centres undefined)	76*	51*	0.013	0.2	0.5
O=C(c1cccs1)c1cn(Cc2ccccc2Cl)c2ccccc12	13	62*	-6.2*	0.9	0.4
CCCCCSc1cc(OC)c(CCN)cc1OC	96*	45	0.84	0	0.5
CCC(=Nc1ccc(OC)cc1OC)c1c(O)n(C2CCCCC2)c(=O)[nH]c1=O	-10	11	-3.1	1.1	0.9
C=CCn1c(O)c(C(C)=NC2CC2)c(=O)[nH]c1=O	2	-5	0.71	1	1.1
N#Cc1c(/N=C/c2c(O)n(Cc3ccco3)c(=O)[nH]c2=O)sc2c1CCCC2	-5	13	-2.8	1.1	0.9
Cc1ccc2nc3c(cc2c1)CC1(C(=O)N(C)C(=O)N(C)C1=O)C1COCCN31 (centres undefined)	4	19	0.54	1	0.8
COc1ccccc1CC1/C(=N/O)C2CCN1CC2 (centres undefined)	18	9	-0.087	0.8	0.9
CC(C(=O)N1CCC2(CC1)OCCO2)C1Sc2ccccc2NC1=O (centres undefined)	95*	13	0.51	0	0.9
O=S(=O)(c1ccccc1)N1CCCCC1c1cccnc1 (centres undefined)	52*	6	0.18	0.5	0.9
CCOC(=O)C1=C(C)OC(N)=C(C(=O)OCC)C12C(=O)Nc1ccc(Br)cc12 (centres undefined)	36	36	-3.8*	0.6	0.6
Clc1cccc(CN2CCCCC2c2cccnc2)c1 (centres undefined)	95*	54*	-0.53	0.1	0.5
CN(C)CCCN=Cc1c(O)n(CCc2ccc(F)cc2)c(=O)[nH]c1=O	0	22	0.026	1	0.8
COC(=O)c1cc(C(O)(C(=O)OC)C(F)(F)F)c(/N=C/N(C)C)s1 (centres undefined)	83*	73*	0.67	0.2	0.3
SMILES	CYP2C19 inhib	CYP2C9 inhib	Cav32 inh	CYP2C19 activ	CYP2C9 act
COC(=O)c1ccccc1OP1(=O)COc2ccccc2OC1	31	30	.	0.7	0.7
COc1ccc(C2(c3cccc(O)c3OC)CCN(C(C)=O)CC2)cc1O	.	.	-0.047	.	.
CC(C)N(CCC(C(N)=O)(c1ccccc1)c1ccccn1)C(C)C (centres undefined)	.	.	-0.3	.	.
O=C1CC(N2CC=C(c3ccccc3)CC2)C(=O)N1c1ccc(F)cc1 (centres undefined)	8	62*	-1.1	0.9	0.4
CCCC1COC(Cn2cncn2)(c2ccc(Cl)cc2Cl)O1 (centres undefined)	93*	77*	-1.3	0.1	0.2
CCCCc1nc2ccccc2c(=O)n1-c1ccc(Cl)cc1[N+](=O)[O-]	4	-4	-0.24	1	1
CC(=NCCO)c1c(O)n(C)c(=O)n(C)c1=O	-22	-8	-1.8	1.2	1.1
CCN(CC)CCOC(=O)c1ccc(N=Cc2c(O)[nH]c(=O)[nH]c2=O)cc1	-14	-12	-0.03	1.1	1.1
Cc1sc2c(c1C)C(c1ccc(C(C)(C)C)cc1)=NCC(=O)N2CC(=O)Nc1nccs1	10	28	-2.6	0.9	0.7
O=c1[nH]c(=O)n(CCC2=CCCCC2)c(O)c1C=NCCCn1ccnc1	86*	97*	1.3	0.1	0
O=C(COc1ccc(Br)cc1)N1CCN(Cc2c[nH]c3ccccc23)CC1	86*	89*	.	0.1	0.1
Cc1nn(Cc2ccccc2)c(C)c1C(=O)OCC(=O)Nc1ccccc1SCC#N	86*	96*	-2.1	0.1	0
CCOC(=O)C1SC2(C(F)F)CC1(O)c1c(c(OC)c3occc3c1OC)O2 (centres undefined)	100*	97*	-1.8	0	0
COCCOC(=O)C1=C(N)OC(C)=C(C(=O)OC)C12C(=O)Nc1ccccc12 (centres undefined)	6	4	0.62	0.9	1
O=c1[nH]c(=O)n(Cc2ccccc2)c(O)c1C=NCCN1CCOCC1	3	-6	-0.89	1	1.1
CCC(=NCc1cccnc1)c1c(O)n(C2CCCCC2)c(=O)[nH]c1=O	98*	83*	0.65	0	0.2
Cc1cccc(C)c1NC1=NCCCCS1	-3	-24	0.62	1	1.2
COc1ccccc1/C=C1/C(=N/O)C2CCN1CC2	91*	-5	0.29	0.1	1
COC(=NC1CCCC1)C(O)c1c[nH]c2ccccc12 (centres undefined)	.	.	-0.23	.	.
CC(C)NS(=O)(=O)c1ccc(OCC(=O)N2CCN(Cc3ccc4c(c3)OCO4)CC2)c(Cl)c1	71*	18	-2	0.3	0.8
O=C(c1ccccc1)c1cn(CC(=O)N2CCCc3ccccc32)c2ccccc12	42	74*	-2.4	0.6	0.3
O=c1[nH]c(=O)n(C2CCCCC2)c(O)c1C=NCCCn1ccnc1	61*	50*	-0.083	0.4	0.5
OC(c1ccccc1)(c1ccccc1)C1CCCN1 (centres undefined)	.	.	0.23	.	.
CCOC(=O)c1c(C)n(Cc2ccco2)c2ccc(OC)cc12	42	29	-2.4	0.6	0.7
CCOC(=O)c1ccccc1NC(=O)c1c(O)[nH]c(=S)[nH]c1=O	.	.	0.7	.	.
CCOC(=O)N1CCN(C(C)C(=O)c2c[nH]c3ccccc23)CC1 (centres undefined)	92*	84*	0.44	0.1	0.2
O=c1cccc2n1CC1CC2CN(Cc2ccc3c(c2)OCO3)C1 (centres undefined)	57*	52*	0.31	0.4	0.5
O=C(Nc1ccc(Cl)cc1C(=O)c1ccccc1)c1ccccc1	2	4	.	1	1

Compound activity: PubChem BioAssay, several laboratories
